This is a sample that favours compounds with a hit; in the whole collection about 10% have one here.
Six1-Eya2 inh: qHTS Assay for Inhibitors of the Six1/Eya2 Interaction; Homeobox protein SIX1 (Homo sapiens) + Protein phosphatase EYA2 (Homo sapiens), …; AlphaScreen GST-Six1/His-Eya2 binding, biochemical; stronger effect = lower value; activity change, % (concentration not given with the values); hit rate 0.56% among 360,000; in the data active = activity change below about -65%; inconclusive = mostly about -30% to -63%
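Homogeneous AlphaScreen proximity assay pairing GST-Six1 with His-tagged Eya2 (added as 5X mix: 250 nM and 500 nM) in 50 mM Tris pH 8.0, 300 mM NaCl, 1 mM TCEP. Glutathione donor and nickel acceptor beads; 1 h, 37 °C, dark.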
G9a inh: qHTS Assay for Inhibitors of Histone Lysine Methyltransferase G9a; G9a H3K9 monomethylation, AlphaScreen, 2 h; Histone-lysine N-methyltransferase EHMT2 (Homo sapiens), Q96KQ7; hit rate 8.8% among 350,000; Potency, µM (titrated, usually from 102 µM), actives largely listed as inhibitors; also: nearly all actives have a fitted effect of over 75% in size
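Step 1: enzyme (final 20 nM) with compound, 15 min RT. Step 2: substrate peptide 500 nM and SAM 20 uM, 2 h RT. Step 3: anti-H3K9me1 antibody and AlphaScreen beads, 10 min, then plate read.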
CtBP-E1A inh: qHTS Assay for Inhibitors of the CtBP/E1A Interaction | activity change, % (test concentration not listed) | AID 651724, 2012 | hit rate 0.49% among 340,000 | AlphaScreen GST-E1A/His-CtBP binding, 1536-well; stronger effect = lower value; in the data active = activity change below about -65%; inconclusive = mostly about -30% to -63%
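Steps: dispense buffer (Tris pH 8.0, NaCl 300 mM, TCEP 1 mM, BSA, Tween 20); add 5X protein mix (GST-E1A, His-CtBP, 125 nM each); pin 23 nL compound; 2 h at 37 °C, dark; add 5X beads (50 ug/mL); 1 h; read.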
HP1b chromo inh: HTS for Inhibitors of HP1-beta Chromodomain Interactions with Methylated Histone Tails | Chromobox protein homolog 1 (Homo sapiens), P83916 | AlphaScreen HP1-beta / biotin-H3K9me3 peptide binding | Potency, µM (doses to about 114 µM), most hits filed as inhibitors | hit rate 0.56% among 390,000 | AID 540317, 2011; also: nearly all actives have a fitted effect of over 70% in size
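AlphaScreen: HP1-beta (50 nM) preformed 30 min with biotin-H3(1-18)K9me3 peptide (50 nM) in PBS pH 7.4, 0.01% Tween-20. Compound added for 30 min at RT, then streptavidin donor/nickel chelate acceptor beads (10 ug/mL) for 30 min.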
BAZ2B block: qHTS Assay for Inhibitors of BAZ2B; Potency, µM (series often up to 114 µM), actives largely listed as inhibitors; AlphaScreen BAZ2B-H3K14Ac peptide displacement; hit rate 4.4% among 360,000; Bromodomain adjacent to zinc finger domain protein 2B (Homo sapiens), Q9UIF8; also: nearly all actives have a fitted effect of over 60% in size
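AlphaScreen displacement: compounds (up to 110uM) incubated 30 min at room temperature with a preformed 50 nM BAZ2B/50 nM biotinylated H3K14Ac peptide complex in PBS pH 7.4 with Tween-20. Donor and acceptor beads at 10 ug/mL final added, 20 min light-protected before reading.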
JMJD2A Tudor: qHTS Assay for Inhibitors of JMJD2A-Tudor Domain | Lysine-specific demethylase 4A (Homo sapiens), O75164 | AID 504339, 2011 | Potency, µM (highest dose often 114 µM), usual class: inhibitors | hit rate 4.4% among 390,000 | AlphaScreen JMJD2A-Tudor / H3K4me3 peptide binding; also: nearly all actives have a fitted effect of over 50% in size
Each line names hits and unclear results; the compound was inactive in the other large screens; ! = not active in a repeat. Unless noted, calls follow the shape of the dose curve; as a rule, active = well fitted inhibition curve with a large enough effect; inconclusive = small, poorly fitted or top-dose-only effect; inactive = no such curve, though single readings can be large or run the other way.

Cc1cc(S(=O)(=O)NCc2ccco2)c(C)cc1Cl	G9a inh 45µM, BAZ2B block inconclusive
CC(=O)N1CCN(C(=O)c2cc(S(=O)(=O)Nc3ccc(S(C)(=O)=O)cc3)ccc2Cl)CC1	none
COc1ccc(/C=N/NC(=O)CN2CCN(Cc3ccccc3)CC2)cc1Br	none
Cc1cc([N+](=O)[O-])nn1CCCC(=O)Nc1cc(Oc2ccccc2)cc([N+](=O)[O-])c1	G9a inh 40µM, BAZ2B block inconclusive, JMJD2A Tudor inconclusive
O=C(COc1cccc2cccnc12)NNC(=S)Nc1ccccc1	G9a inh 18µM (no result: Six1-Eya2 inh, CtBP-E1A inh, HP1b chromo inh, JMJD2A Tudor)
CN(CC1CCOCC1)C(=O)CC1C(=O)NCCN1Cc1ccc(Cl)c(F)c1 (stereo not given)	G9a inh 50.1µM
Cn1c(C(=O)Nc2ccc3c(c2)OCO3)cc2sccc21	G9a inh 32µM, JMJD2A Tudor inconclusive
COC(=O)c1ccc[n+](CC(=O)Nc2ccc(OC(F)F)cc2)c1	G9a inh 45µM, HP1b chromo inh inconclusive, JMJD2A Tudor inconclusive
CC(C)C(NS(=O)(=O)c1ccc2c(c1)oc(=O)n2C)C(=O)N1CCN(c2cccc(Cl)c2)CC1 (stereo not given)	none (no result: Six1-Eya2 inh, CtBP-E1A inh)
O=C(CSc1nnc(NC(=O)C2CC(=O)N(c3ccc(F)cc3)C2)s1)NC1CCCC1 (stereo not given)	G9a inh 25µM
O=C(Nc1nnc(SCC(=O)N2CCOCC2)s1)C1CC(=O)N(c2ccc(F)cc2)C1 (stereo not given)	none
Cc1ccc(-c2ccc(CCC(=O)O)n2-c2ccc(C(C)C)cc2)cc1	G9a inh 15.8µM, HP1b chromo inh inconclusive, BAZ2B block 39.8µM, JMJD2A Tudor inconclusive (no result: Six1-Eya2 inh, CtBP-E1A inh)
CCNc1nc(NCC)n2c(SCC(=O)Nc3ccc(Br)cc3F)nnc2n1	G9a inh 7.1µM, HP1b chromo inh inconclusive, BAZ2B block inconclusive, JMJD2A Tudor inconclusive
O=C(Nc1nnc(C2CC2)s1)C1Cc2ccccc2CN1S(=O)(=O)c1cccs1 (stereo not given)	Six1-Eya2 inh inconclusive, CtBP-E1A inh inconclusive
Cc1ccc(S(=O)(=O)Nc2ccc3nc(C)sc3c2)cc1	none
Cc1ccc(/C=N/Nc2nncn2N)cc1	none
Cc1cc(=O)[nH]c(SCC(=O)NCc2ccco2)n1	G9a inh inconclusive, BAZ2B block inconclusive, JMJD2A Tudor 79µM
Cc1ccccc1OCc1nnc(SCCN2CCCC2)n1-c1ccccc1	BAZ2B block 79µM
Cn1c(-c2cccc([N+](=O)[O-])c2)[n+](C)c2ccccc21	none (no result: BAZ2B block)
Cc1ccc(Cl)cc1N1CCN(Cc2nc3c(c(=O)[nH]c(=O)n3C)n2Cc2ccccc2F)CC1	G9a inh 40µM, JMJD2A Tudor inconclusive
O=C(CCN1CCCCC1)NNC(=S)NC(=O)c1ccc(Br)cc1	Six1-Eya2 inh inconclusive, G9a inh 11.2µM, BAZ2B block inconclusive, JMJD2A Tudor inconclusive
Cc1ccc(C(C)C)cc1OCCOCCN1CCCC1	G9a inh 13µM, HP1b chromo inh inconclusive, BAZ2B block inconclusive, JMJD2A Tudor 7.1µM
O=C(Nc1nccs1)c1cc(-c2ccccc2)nc2ccccc12	none
CCc1ccccc1N1CC(c2nnc(NC(=O)c3ccco3)s2)CC1=O (stereo not given)	none (no result: Six1-Eya2 inh, CtBP-E1A inh)
N#CC1=C(N)OC2=C(CCC/C2=C/c2ccoc2)C1c1ccoc1 (stereo not given)	G9a inh 16µM, BAZ2B block inconclusive (no result: Six1-Eya2 inh, CtBP-E1A inh, HP1b chromo inh, JMJD2A Tudor)
Cc1cccc(NC(=O)CSc2cccc3cccnc23)c1	Six1-Eya2 inh -81 (no result: CtBP-E1A inh)
COc1ccc(CNc2cc(-c3ccccc3Cl)ncn2)c(OC)c1	none (no result: Six1-Eya2 inh, CtBP-E1A inh, HP1b chromo inh, BAZ2B block, JMJD2A Tudor)
Cc1ccccc1NC(=O)c1c(C)oc2ccc(O)c(CN3CCC(C)CC3)c12	none (no result: Six1-Eya2 inh, CtBP-E1A inh)
CC1CCN(CCOc2ccc(C(=O)c3ccccc3)cc2)CC1	G9a inh 7.1µM, BAZ2B block inconclusive, JMJD2A Tudor inconclusive
Cn1cc(P(=O)(c2ccccc2)c2ccccc2)c2ccccc21	none (no result: Six1-Eya2 inh, G9a inh, CtBP-E1A inh, HP1b chromo inh, BAZ2B block)
Cc1cc(C)c2ccc(N)nc2c1O	Six1-Eya2 inh inconclusive, G9a inh inconclusive, CtBP-E1A inh inconclusive
COc1cc([N+](=O)[O-])ccc1NC(=O)NNC(=O)c1sccc1C	G9a inh 71µM
CCOC(=O)c1ccc(NC(=O)C2CCN(C(=O)c3ccc(OC)c(OC)c3)CC2)cc1	none
CSC1=NC2(C[C@H]2c2ccccc2)C(=O)N1C (stereo not given in full)	none (no result: G9a inh, BAZ2B block)
O=C(c1cccc(S(=O)(=O)N2CCOCC2)c1)N(Cc1nnc(-c2ccccc2Cl)o1)C1CC1	G9a inh 50µM
CCN1C(=NCCCCO)N[C@@H](c2cccc(C(F)(F)F)c2)C(C(=O)OC)=C1C	BAZ2B block inconclusive, JMJD2A Tudor inconclusive
Cc1c(CN2CCCCC2)c(O)n(CCCO)c(=O)c1C#N	G9a inh 44.7µM
COc1ccc(S(=O)(=O)N(C)C[C@H]2Oc3ccc(NS(=O)(=O)c4cn(C)cn4)cc3C(=O)N([C@H](C)CO)C[C@@H]2C)cc1	none (no result: G9a inh, BAZ2B block)
CC(=O)Nc1ccc(S(=O)(=O)NCC(=O)OCC(=O)N2CC(C)OC(C)C2)cc1 (stereo not given)	none (no result: G9a inh, BAZ2B block)
Cc1cc(C(=O)CN2C(=O)c3cccc(N)c3C2=O)c(C)n1Cc1cccs1	JMJD2A Tudor inconclusive
Cc1ccc(-c2nc(=S)c3c(n2Cc2ccco2)CCCC3)cc1	none
CC(CNC(=O)CN(C)CC(=O)Nc1ccccc1Br)c1ccccc1 (stereo not given)	G9a inh 45µM
N[C@@H]1CONC1=O	G9a inh 20µM! (no result: Six1-Eya2 inh, CtBP-E1A inh, HP1b chromo inh, JMJD2A Tudor)
O=C(NC1CCN(Cc2cccc([N+](=O)[O-])c2)CC1)c1ccccc1	G9a inh inconclusive
Cn1c(N)c(N=O)c(=O)n(C)c1=O	G9a inh 50µM
N#CCCN(CC(=O)O)S(=O)(=O)c1ccccc1	G9a inh inconclusive
CC(=O)C1=C(O)C(=O)N(c2ccc(O)cc2)C1c1ccc(Cl)cc1 (stereo not given)	G9a inh 70.8µM
CC1(C)NC(=O)N(CC(=O)OCC(=O)NC(=O)c2ccccc2)C1=O	G9a inh 39.8µM
